Data on 21 compounds can be found in PubChem BioAssay AID651568 (National Center for Advancing Translational Sciences (NCATS), 2012).

The campaign covered roughly 1,200 compounds. About 55 (5%) were called active. Another 15% or so got no clear call; they are omitted. Calls follow the shape of the dose curve; as a rule, active = well fitted inhibition curve with a large enough effect; inconclusive = small, poorly fitted or top-dose-only effect; inactive = no such curve, though single readings can be large or run the other way. This excerpt belongs to a sample that is enriched for actives.
% is scaled to controls: 0 for no effect and ±100 for the full control effect; potency is read from the fitted curve at half-maximal effect.

The experiment in a line: qHTS Assay to Find Inhibitors of Chronic Active B-Cell Receptor Signaling: Hit Validation in Renilla Reporter Assay. Also: nearly all actives have a fitted effect of over 70% in size. Conditions: TMD8 IkB-Renilla luciferase reporter, NF-kB signaling; series mostly up to 57.5 µM; activity change, negative = inhibition: at the top concentration. An excerpt: Diffuse large B-cell lymphoma (DLBCL) is the most common category of non-Hodgkin lymphoma, with ~20,000 new cases per year in the United States. DLBCL should be regarded as a collection of different neoplasms. Microarray gene expression analysis has defined two principal types of DLBCL, named for their similarity to normal B cell stages or activation states: a germinal center B-cell (GCB) type, and an activated B-cell (ABC) type. In ABC-DLBCL, a constitutive high-level activity of the NF-kappaB family of transcription factors has been observed (1) and NF-kappaB target genes are more highly expressed in ABC primary tumors than in GCB tumors. Functional studies have shown a constitutive high-level activity of the IkappaB (inhibitor of kappa-B) kinase (IKK) complex. […] Further analysis of DLBCL primary tumors for NF-kappaB target gene expression imply that although CARD11 is required for constitutive IKK activity in all ABC-DLBCL lines, mutations in CARD11 may be the root cause of IKK activation only in lines or tumors with such mutations. In other words, CARD11 mutations may explain NF-kappaB activation in only 10% of ABC-DLBCL cases. […] This process has been termed 'chronic active BCR signaling' (CABS). The goal of this screen is to find small-molecule inhibitors of the CABS pathway found in ABC-DLBCL lines using a cell-based assay that measures IkappaBalpa stability, which has already been extensively validated in the OCI-Ly3 line (PubChem AID:445; REF: 4). […] Hits from the primary screen were tested in this orthogonal secondary assay. NIH Molecular Libraries Probe Production Network [MLPCN] NIH Chemical Genomics Center [NCGC] MLPCN Grant: R03 DA031086 PI Name: Dr. R. Eric Davis
The IkB-Photinus/Renilla reporter assay differs from the primary assay in that the reporters are constitutively expressed, and based on luciferases that are different from the click beetle luciferases and each other. These differences should help to eliminate artifactual sources of activity specific to the primary assay. This assay uses the Dual-Glo substrate from Promega; extensively validated in a 96-well format, it could be converted to a smaller-well format. All lines needed for the IkB-Photinus/Renilla assay have already been prepared and extensively validated
For `COc1cc2c3cc1Oc1cc(ccc1O)C[C@@H]1c4c(cc(OC)c(O)c4Oc4ccc(cc4)C[C@H]3N(C)CC2)CCN1C`, the Potency was 23.9 µM (active). With `CCc1ccccc1N1C(=O)/C(=C/c2ccc(N3CCN(C)CC3)o2)C(=O)NC1=S`, the “activity change, negative = inhibition” value was -9.48% (inactive). `C#CCOc1cc(C2C3=C(COC3=O)Nc3cc4c(cc32)OCO4)ccc1OC` (stereo unspecified): the “activity change, negative = inhibition” value is -16.5% (inactive). On the same count and under the same terms, then `C/C(=N\N1CCCCC1)c1c(O)[nH]c(=O)[nH]c1=O`, with -0.419% (inactive). The same measure, in the same setting: then `COc1ccc(C(=O)Oc2cccc3cccnc23)cc1S(=O)(=O)N1CCOCC1`, with -25.8% (inactive). In the case of `COc1cc2c(c(OC)c1OC)-c1ccc(O)cc1[C@@H](NC(C)=O)CC2`, the “activity change, negative = inhibition” value was -2.7% (inactive). Still for that read-out and setting: next, `COc1ccc(C=C2C(=O)N(C)C(=O)N(C)C2=O)cc1COc1ccc(NC(C)=O)cc1`: -13.9% (inactive). Consider `CCCC[C@@H](C)C[C@@H](C)C(=O)N(C)[C@@H](CC(C)C)C(=O)N[C@H](C(=O)N(C)[C@H](C(=O)N1C[C@@H](O)C[C@H]1C(=O)N1C(=O)C=C[C@@H]1C)C(C)C)C(C)OC(C)=O` (stereo partly specified), for which the Potency was 26.9 µM (active).

As for `COc1ccc(Cc2nccc3cc(OC)c(OC)cc23)cc1OC`, the “activity change, negative = inhibition” value is -12.3% (inactive). Same read-out and setting: then `COc1cc2c(c(OC)c1OC)-c1ccc(O)c(=O)cc1C(NC(C)=O)CC2` (stereo unspecified), with -5.2% (inactive); and `CN1C(=O)CN=C(c2ccc(Cl)cc2)c2cc(Cl)ccc21`, with 3.92% (inactive).

Take `O=C1C(=O)c2cccc3cccc1c23`: the Potency was 26.9 µM (active). Take `CC[C@]12CC[C@H](O)CC1=CCC1C2CC[C@]2(C)C(=O)CCC12` (stereo partly specified): the “activity change, negative = inhibition” value was -2.46% (inactive).

Regarding `CCNC(=O)[C@H]1O[C@@H](n2cnc3c(N)ncnc32)[C@H](O)[C@@H]1O`, the “activity change, negative = inhibition” value was -8.48% (inactive). On to `COc1ccc(-c2nn(CCC#N)cc2C(=O)Nc2ccc(C(C)=O)cc2)cc1[N+](=O)[O-]`, for which the “activity change, negative = inhibition” value was 2.38% (inactive). Regarding `O=c1c2ccccc2[se]n1-c1ccccc1`, the Potency was 15.1 µM (active). As to `C=CC[C@@H](CC/C=C/C=C/CC/C=C\[C@@H]1CSC([C@@H]2C[C@@H]2C)=N1)OC`, the Potency was 30.1 µM (active). Take `CC(C)CCCn1c(O)c(/C=C2/C=CC=N2)c(=O)[nH]c1=O`: the “activity change, negative = inhibition” value is -20.5% (inactive). For the compound `Cc1cc(C)c(C(=O)CN2CCOCC2)c(C)c1`, the “activity change, negative = inhibition” value was -9.8% (inactive).

Consider `COc1cc(C2c3cc4c(cc3CC3COC(=O)C32)OCO4)cc(OC)c1OC` (stereo unspecified), for which the “activity change, negative = inhibition” value was -14.9% (inactive). On the same count and under the same terms, next, `CCCCOCCCn1c(N)c(C(=O)OCCOC)c2nc3ccccc3nc21`: -1.2% (inactive).
